From publication PMC7862700, “An all-to-all approach to the identification of sequence-specific readers for epigenetic DNA modifications on cytosine”

Tests used:
Experiment in all cases: DAPPL (digital affinity profiling via proximity ligation, sequencing); 10 mM Tris-HCl pH 7.5, 50 mM NaCl, 1 mM DTT, 4% glycerol, room temperature, 30 min; GST-TFs on glutathione beads, 16-mer random dsDNA library, 0.1% formaldehyde crosslink after washing; high values mean tight binding
Conditions in all cases: protein: recombinant; tags: N-terminal GST; dsDNA, one strand shown
FLI1 = molecular target: T1, FLI1 (Homo sapiens, UniProt Q01543 1-452)
T1 sequence: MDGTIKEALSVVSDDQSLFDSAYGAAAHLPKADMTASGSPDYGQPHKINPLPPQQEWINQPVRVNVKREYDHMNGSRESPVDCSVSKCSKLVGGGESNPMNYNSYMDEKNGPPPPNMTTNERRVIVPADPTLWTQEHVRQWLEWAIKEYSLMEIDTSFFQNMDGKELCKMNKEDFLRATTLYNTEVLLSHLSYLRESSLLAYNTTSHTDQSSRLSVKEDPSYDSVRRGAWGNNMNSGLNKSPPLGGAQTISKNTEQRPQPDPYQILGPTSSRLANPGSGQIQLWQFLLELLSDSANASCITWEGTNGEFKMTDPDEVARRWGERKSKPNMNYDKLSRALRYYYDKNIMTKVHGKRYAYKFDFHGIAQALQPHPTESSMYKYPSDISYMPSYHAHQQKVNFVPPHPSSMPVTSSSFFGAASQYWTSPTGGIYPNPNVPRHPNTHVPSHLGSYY
How it was run: (§1)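 Pools were built from human transcription factors expressed in yeast as GST fusions, captured on glutathione beads and DNA-barcoded, along with a tag-only sample. Incubation with 200 nmole of a 16-mer random double-stranded DNA library lasted 30 min at room temperature in Tris/NaCl/DTT/glycerol buffer, and was followed by washing, 0.1% formaldehyde crosslinking, proximity ligation, PCR amplification and Illumina NextSeq500 sequencing. Binding signal is the quotient of each hexamer's read frequency for a factor and its frequency for the tag-only sample.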

ELK1 = molecular target: T2, ELK1 (Homo sapiens, UniProt P19419 1-428)
T2 sequence: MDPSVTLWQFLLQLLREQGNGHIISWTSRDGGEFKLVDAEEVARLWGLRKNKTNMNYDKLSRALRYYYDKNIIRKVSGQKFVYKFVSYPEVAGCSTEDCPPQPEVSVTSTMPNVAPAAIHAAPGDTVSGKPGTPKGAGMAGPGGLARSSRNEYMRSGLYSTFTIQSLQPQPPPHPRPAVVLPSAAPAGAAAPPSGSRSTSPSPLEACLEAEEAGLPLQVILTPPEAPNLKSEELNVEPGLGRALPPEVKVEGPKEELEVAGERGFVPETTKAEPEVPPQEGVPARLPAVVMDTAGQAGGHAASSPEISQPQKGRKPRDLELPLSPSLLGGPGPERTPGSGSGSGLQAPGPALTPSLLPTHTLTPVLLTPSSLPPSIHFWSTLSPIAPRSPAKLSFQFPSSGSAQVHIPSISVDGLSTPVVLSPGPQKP
How it was run: as §1

GABPA = molecular target: T3, GABPA (Homo sapiens, UniProt Q06546 1-454)
T3 sequence: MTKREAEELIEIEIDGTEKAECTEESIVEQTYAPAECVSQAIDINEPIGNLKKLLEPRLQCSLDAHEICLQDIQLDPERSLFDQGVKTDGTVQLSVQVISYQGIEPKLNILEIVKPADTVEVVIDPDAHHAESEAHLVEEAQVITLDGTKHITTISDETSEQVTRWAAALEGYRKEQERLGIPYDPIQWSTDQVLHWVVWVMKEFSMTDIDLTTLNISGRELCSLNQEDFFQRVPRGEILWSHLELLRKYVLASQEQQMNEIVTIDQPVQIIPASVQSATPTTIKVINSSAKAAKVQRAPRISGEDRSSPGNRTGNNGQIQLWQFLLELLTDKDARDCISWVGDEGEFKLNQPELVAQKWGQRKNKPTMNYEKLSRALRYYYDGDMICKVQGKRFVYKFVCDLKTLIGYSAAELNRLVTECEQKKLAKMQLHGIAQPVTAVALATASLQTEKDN
How it was run: as §1

ERG = molecular target: T4, ERG (Homo sapiens, UniProt P11308 1-479)
T4 sequence: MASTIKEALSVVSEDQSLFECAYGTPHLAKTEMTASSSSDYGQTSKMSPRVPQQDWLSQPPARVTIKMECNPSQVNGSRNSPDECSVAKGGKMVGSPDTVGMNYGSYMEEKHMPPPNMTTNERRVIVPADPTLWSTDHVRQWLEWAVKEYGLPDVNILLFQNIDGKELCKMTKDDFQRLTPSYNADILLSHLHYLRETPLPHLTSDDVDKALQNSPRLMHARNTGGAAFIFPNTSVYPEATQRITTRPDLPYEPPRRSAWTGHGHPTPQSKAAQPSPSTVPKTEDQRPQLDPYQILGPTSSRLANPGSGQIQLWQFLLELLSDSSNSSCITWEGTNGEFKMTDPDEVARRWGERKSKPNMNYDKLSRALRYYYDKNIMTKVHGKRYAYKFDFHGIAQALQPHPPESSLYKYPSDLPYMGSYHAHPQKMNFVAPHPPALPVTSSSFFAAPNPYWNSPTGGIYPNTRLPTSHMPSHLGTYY
How it was run: as §1

ELF1 = ELF1 (Homo sapiens, UniProt P32519 1-619)
Chain of ELF1 (P32519 whole entry): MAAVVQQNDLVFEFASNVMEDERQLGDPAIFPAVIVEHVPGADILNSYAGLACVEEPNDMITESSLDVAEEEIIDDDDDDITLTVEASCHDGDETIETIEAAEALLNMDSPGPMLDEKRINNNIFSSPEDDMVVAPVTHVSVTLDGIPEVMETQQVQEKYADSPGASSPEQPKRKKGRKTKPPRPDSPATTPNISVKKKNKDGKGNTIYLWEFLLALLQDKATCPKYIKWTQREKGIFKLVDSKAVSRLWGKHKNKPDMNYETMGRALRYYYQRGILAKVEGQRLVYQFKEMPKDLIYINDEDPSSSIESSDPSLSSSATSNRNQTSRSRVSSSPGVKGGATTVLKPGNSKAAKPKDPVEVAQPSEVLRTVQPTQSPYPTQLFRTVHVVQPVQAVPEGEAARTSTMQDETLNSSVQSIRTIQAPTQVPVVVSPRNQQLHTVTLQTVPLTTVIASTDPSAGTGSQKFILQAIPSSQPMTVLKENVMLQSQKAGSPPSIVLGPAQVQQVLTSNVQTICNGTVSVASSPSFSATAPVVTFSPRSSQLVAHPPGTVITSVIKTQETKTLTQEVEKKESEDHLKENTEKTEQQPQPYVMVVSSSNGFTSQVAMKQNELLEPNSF
How it was run: as §1

EHF = molecular target: T5, EHF (Homo sapiens, UniProt Q9NZC4 1-300)
T5 sequence: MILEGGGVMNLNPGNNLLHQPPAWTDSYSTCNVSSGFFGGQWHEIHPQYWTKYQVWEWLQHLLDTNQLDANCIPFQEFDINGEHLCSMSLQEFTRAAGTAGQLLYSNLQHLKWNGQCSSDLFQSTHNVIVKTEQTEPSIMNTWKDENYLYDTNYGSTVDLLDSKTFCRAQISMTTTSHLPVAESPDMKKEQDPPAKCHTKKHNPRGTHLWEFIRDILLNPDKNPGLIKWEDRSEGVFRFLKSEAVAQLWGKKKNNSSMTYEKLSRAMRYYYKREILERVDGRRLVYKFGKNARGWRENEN
How it was run: as §1

SPI1 = SPI1 (Homo sapiens, UniProt P17947 1-270)
How it was run: as §1

SPIB = SPIB (Homo sapiens, UniProt Q01892 1-262)
Chain of SPIB (Q01892 whole entry): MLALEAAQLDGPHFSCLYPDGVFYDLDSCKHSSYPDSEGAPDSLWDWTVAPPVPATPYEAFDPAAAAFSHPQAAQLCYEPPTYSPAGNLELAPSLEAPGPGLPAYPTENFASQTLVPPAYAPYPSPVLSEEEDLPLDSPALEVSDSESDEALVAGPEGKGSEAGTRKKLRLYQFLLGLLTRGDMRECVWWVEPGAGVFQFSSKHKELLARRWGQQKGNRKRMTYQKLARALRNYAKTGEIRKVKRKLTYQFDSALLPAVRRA
How it was run: as §1

ELK3 = molecular target: T6, ELK3 (Homo sapiens, UniProt P41970 1-407)
T6 sequence: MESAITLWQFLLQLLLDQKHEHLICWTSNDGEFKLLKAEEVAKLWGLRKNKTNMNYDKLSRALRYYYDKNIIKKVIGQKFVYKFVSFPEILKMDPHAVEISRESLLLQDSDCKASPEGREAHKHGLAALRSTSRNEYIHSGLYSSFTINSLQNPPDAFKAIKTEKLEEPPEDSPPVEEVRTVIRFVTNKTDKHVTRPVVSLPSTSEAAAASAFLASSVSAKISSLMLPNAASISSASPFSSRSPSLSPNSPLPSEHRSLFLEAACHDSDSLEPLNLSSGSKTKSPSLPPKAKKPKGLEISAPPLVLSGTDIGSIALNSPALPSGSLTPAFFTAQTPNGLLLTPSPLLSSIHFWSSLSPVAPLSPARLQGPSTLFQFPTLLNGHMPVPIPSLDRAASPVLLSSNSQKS
How it was run: as §1

FEV = molecular target: T7, FEV (Homo sapiens, UniProt Q99581 1-238)
T7 sequence: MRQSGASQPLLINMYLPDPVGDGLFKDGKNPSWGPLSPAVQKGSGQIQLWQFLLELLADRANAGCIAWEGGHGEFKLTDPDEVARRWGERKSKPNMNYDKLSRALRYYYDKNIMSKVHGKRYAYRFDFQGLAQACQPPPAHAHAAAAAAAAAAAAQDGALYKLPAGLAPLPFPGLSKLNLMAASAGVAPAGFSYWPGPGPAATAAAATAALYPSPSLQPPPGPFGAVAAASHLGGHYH
How it was run: as §1

ETV5 = ETV5 (Homo sapiens, UniProt P41161 1-510)
Chain of ETV5 (P41161 whole entry): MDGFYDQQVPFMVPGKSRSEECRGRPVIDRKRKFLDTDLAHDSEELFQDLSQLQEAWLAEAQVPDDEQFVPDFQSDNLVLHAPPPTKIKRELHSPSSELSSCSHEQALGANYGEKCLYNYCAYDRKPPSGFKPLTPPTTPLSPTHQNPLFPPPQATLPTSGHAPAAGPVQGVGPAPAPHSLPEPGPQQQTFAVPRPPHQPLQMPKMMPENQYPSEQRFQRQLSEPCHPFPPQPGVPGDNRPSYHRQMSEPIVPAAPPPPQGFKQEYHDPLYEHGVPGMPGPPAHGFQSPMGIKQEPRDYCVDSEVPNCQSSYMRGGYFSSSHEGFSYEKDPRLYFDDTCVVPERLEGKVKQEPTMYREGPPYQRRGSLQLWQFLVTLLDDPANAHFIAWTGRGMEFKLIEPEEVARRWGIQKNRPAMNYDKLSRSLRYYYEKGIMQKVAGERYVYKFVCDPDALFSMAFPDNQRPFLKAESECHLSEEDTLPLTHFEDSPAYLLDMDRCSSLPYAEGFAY
How it was run: as §1

SPIC = molecular target: T8, SPIC (Homo sapiens, UniProt Q8N5J4 1-248)
T8 sequence: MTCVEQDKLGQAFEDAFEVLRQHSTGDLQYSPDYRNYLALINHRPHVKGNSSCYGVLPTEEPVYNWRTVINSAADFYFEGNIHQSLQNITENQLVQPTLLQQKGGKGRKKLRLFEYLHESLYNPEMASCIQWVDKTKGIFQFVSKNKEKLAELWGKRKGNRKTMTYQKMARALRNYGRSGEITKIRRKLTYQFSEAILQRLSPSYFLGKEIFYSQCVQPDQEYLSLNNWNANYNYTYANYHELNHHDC
How it was run: as §1

ELF4 = ELF4 (Homo sapiens, UniProt Q99607 1-663)
Chain of ELF4 (Q99607 whole entry): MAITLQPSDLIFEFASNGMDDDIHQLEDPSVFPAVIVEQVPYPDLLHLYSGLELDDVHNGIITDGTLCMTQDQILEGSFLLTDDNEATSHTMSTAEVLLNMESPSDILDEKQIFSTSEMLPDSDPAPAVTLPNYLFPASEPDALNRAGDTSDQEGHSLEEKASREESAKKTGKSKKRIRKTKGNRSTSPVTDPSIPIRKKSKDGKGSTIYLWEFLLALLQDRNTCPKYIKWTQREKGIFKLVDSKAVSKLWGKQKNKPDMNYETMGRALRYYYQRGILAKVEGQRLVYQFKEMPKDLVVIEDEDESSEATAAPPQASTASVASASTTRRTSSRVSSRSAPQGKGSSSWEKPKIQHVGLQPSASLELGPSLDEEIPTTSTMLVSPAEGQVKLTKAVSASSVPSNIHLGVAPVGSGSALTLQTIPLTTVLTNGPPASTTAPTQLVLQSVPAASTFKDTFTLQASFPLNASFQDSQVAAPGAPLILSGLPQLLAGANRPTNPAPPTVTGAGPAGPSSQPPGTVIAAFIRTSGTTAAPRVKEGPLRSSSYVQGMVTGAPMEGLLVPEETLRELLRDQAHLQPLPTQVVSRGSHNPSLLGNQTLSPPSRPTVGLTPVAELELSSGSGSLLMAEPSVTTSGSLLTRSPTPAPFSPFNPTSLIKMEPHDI
How it was run: as §1

ELK4 = molecular target: T9, ELK4 (Homo sapiens, UniProt P28324-2 1-405)
T9 sequence: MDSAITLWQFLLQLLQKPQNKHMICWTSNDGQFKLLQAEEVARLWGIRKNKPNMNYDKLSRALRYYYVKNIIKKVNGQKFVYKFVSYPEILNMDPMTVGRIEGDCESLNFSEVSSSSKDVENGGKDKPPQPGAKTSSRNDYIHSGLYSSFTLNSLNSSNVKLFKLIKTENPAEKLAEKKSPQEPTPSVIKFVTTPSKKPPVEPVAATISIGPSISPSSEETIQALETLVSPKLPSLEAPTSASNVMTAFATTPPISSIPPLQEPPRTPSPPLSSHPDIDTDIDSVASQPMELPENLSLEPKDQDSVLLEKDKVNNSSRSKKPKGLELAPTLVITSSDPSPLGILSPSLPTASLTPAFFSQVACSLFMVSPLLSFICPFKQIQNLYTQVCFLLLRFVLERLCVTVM
How it was run: as §1

ETV2 = molecular target: T10, ETV2 (Homo sapiens, UniProt O00321 1-342)
T10 sequence: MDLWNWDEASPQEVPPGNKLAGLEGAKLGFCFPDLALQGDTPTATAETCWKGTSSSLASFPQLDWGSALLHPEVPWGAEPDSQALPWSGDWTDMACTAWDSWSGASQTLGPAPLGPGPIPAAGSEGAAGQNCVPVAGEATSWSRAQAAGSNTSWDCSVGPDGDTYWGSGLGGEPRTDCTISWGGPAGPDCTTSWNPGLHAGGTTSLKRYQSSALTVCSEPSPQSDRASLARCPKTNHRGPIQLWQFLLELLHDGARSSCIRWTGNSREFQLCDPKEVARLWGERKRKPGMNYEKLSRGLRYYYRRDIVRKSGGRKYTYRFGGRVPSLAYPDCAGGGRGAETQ
How it was run: as §1

ELF3 = molecular target: T11, ELF3 (Homo sapiens, UniProt P78545 1-371)
T11 sequence: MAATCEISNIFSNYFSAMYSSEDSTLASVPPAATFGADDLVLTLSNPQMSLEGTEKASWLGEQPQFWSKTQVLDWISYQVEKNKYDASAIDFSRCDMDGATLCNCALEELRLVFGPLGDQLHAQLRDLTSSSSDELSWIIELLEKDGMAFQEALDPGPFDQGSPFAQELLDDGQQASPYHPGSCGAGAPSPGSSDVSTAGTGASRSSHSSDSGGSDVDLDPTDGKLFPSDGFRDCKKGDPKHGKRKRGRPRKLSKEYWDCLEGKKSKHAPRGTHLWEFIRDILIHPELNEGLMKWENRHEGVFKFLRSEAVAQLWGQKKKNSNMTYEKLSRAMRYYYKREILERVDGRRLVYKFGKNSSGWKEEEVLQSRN
How it was run: as §1

ETV1 = ETV1 (Homo sapiens, UniProt P50549 1-477)
Chain of ETV1 (P50549 whole entry): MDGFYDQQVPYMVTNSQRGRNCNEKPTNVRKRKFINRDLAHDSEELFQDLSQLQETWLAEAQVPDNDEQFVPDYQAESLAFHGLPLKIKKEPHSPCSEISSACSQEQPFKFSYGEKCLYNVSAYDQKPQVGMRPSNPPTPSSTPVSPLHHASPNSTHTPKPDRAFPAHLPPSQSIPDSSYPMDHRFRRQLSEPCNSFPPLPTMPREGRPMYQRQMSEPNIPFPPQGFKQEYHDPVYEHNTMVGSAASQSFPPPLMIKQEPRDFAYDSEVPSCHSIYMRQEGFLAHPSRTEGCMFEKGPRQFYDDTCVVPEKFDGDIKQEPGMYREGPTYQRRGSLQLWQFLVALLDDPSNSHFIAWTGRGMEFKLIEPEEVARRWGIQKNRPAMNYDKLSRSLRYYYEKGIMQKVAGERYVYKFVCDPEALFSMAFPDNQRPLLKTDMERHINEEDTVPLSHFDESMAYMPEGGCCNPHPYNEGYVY
How it was run: as §1

Sequence	binding signal (FLI1)	binding signal (ELK1)	binding signal (GABPA)	binding signal (ERG)	binding signal (ELF1)	binding signal (EHF)	binding signal (SPI1)	binding signal (SPIB)	binding signal (ELK3)	binding signal (FEV)	binding signal (ETV5)	binding signal (SPIC)	binding signal (ELF4)	binding signal (ELK4)	binding signal (ETV2)	binding signal (ELF3)	binding signal (ETV1)
CAAACT	1.18 fold enrichment (6-mer frequency, TF over GST control)	1.14 fold enrichment (6-mer frequency, TF over GST control)	1.21 fold enrichment (6-mer frequency, TF over GST control)	1.12 fold enrichment (6-mer frequency, TF over GST control)	1.17 fold enrichment (6-mer frequency, TF over GST control)	1.15 fold enrichment (6-mer frequency, TF over GST control)	1.12 fold enrichment (6-mer frequency, TF over GST control)	1.14 fold enrichment (6-mer frequency, TF over GST control)	1.23 fold enrichment (6-mer frequency, TF over GST control)	1.17 fold enrichment (6-mer frequency, TF over GST control)	1.16 fold enrichment (6-mer frequency, TF over GST control)	1.14 fold enrichment (6-mer frequency, TF over GST control)	1.17 fold enrichment (6-mer frequency, TF over GST control)	1.15 fold enrichment (6-mer frequency, TF over GST control)	1.21 fold enrichment (6-mer frequency, TF over GST control)	1.06 fold enrichment (6-mer frequency, TF over GST control)	1.28 fold enrichment (6-mer frequency, TF over GST control)
GTTCAT	1.19 fold enrichment (6-mer frequency, TF over GST control)	1.25 fold enrichment (6-mer frequency, TF over GST control)	1.19 fold enrichment (6-mer frequency, TF over GST control)	1.1 fold enrichment (6-mer frequency, TF over GST control)	1.13 fold enrichment (6-mer frequency, TF over GST control)	1.17 fold enrichment (6-mer frequency, TF over GST control)	1.18 fold enrichment (6-mer frequency, TF over GST control)	1.14 fold enrichment (6-mer frequency, TF over GST control)	1.15 fold enrichment (6-mer frequency, TF over GST control)	1.1 fold enrichment (6-mer frequency, TF over GST control)	1.16 fold enrichment (6-mer frequency, TF over GST control)	1.15 fold enrichment (6-mer frequency, TF over GST control)	1.18 fold enrichment (6-mer frequency, TF over GST control)	1.2 fold enrichment (6-mer frequency, TF over GST control)	1.01 fold enrichment (6-mer frequency, TF over GST control)	1.04 fold enrichment (6-mer frequency, TF over GST control)	1.12 fold enrichment (6-mer frequency, TF over GST control)
CAACCC	1.15 fold enrichment (6-mer frequency, TF over GST control)	1.22 fold enrichment (6-mer frequency, TF over GST control)	1.27 fold enrichment (6-mer frequency, TF over GST control)	1.21 fold enrichment (6-mer frequency, TF over GST control)	1.24 fold enrichment (6-mer frequency, TF over GST control)	1.16 fold enrichment (6-mer frequency, TF over GST control)	1.21 fold enrichment (6-mer frequency, TF over GST control)	1.26 fold enrichment (6-mer frequency, TF over GST control)	1.21 fold enrichment (6-mer frequency, TF over GST control)	1.21 fold enrichment (6-mer frequency, TF over GST control)	1.23 fold enrichment (6-mer frequency, TF over GST control)	1.23 fold enrichment (6-mer frequency, TF over GST control)	1.34 fold enrichment (6-mer frequency, TF over GST control)	1.22 fold enrichment (6-mer frequency, TF over GST control)	1.17 fold enrichment (6-mer frequency, TF over GST control)	1.34 fold enrichment (6-mer frequency, TF over GST control)	1.18 fold enrichment (6-mer frequency, TF over GST control)
